In PubChem BioAssay AID1159580 (chemical genetic matrix, 2015):
Where “and” joins values, the source holds several entries; their conditions need not be identical. Equal entries are not always repeated. The whole screen tested about 5,500 compounds, of which about 2,000 (36%) were called active. Roughly 18% stayed inconclusive and do not appear here. No stated cut-off is given here; in the data, active means normalized growth mostly below about 0.91 (no sharp cut-off); inconclusive means no clear call, values can overlap the other calls; inactive means mostly above about 0.92. This is one part of the list.

Assay: chemical genetic growth profiling, strain panel (AID 1159580);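 further: tested at 20 µM; growth read once vehicle control cultures reached saturation at 30 °C; 1 = growth at the plate median or of vehicle wells; lower values mean less growth of the strain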
Details: S. cerevisiae deletion strains, growth OD

Measured: normalized growth

NC1(C(=O)O)CC1
inactive: locus YAL013W, strain DEP1, active compounds read low 1 | locus YAL021C, strain ccr4, active compounds read low 1.04 | locus YAL026C, strain drs2, active compounds read low 1.04 | locus YAL030W, strain snc1, active compounds read low 1.02 | locus YAL040C, strain CLN3, active compounds read low 0.98 | locus YBL061C, strain skt5, active compounds read low 1.04 | locus YBR009C, strain hhf1, active compounds read low 1.02 | locus YBR021W, strain FUR4, active compounds read low 1.01 | locus YBR023C, strain chs3, active compounds read low 1.03 | locus YBR171W, strain sec66, active compounds read low 1.04 | locus YBR229C, strain ROT2, active compounds read low 1.01 | locus YBR231C, strain swc5, active compounds read low 1.02 | locus YBR279W, strain paf1, active compounds read low 1.02 | locus YCL011C, strain gbp2, active compounds read low 1.02 | locus YCL016C, strain dcc1, active compounds read low 1.04 | locus YCL029C, strain bik1, active compounds read low 1.02 | locus YCL061C, strain MRC1, active compounds read low 1.02 | locus YCL069W, strain vba3, active compounds read low 1.02 | locus YCR088W, strain abp1, active compounds read low 1.02 | locus YDL005C, strain med2, active compounds read low 1.03 | locus YDL035C, strain GPR1, active compounds read low 1.03 | locus YDL040C, strain nat1, active compounds read low 1.02 | locus YDL074C, strain BRE1, active compounds read low 1.01 | locus YDL101C, strain DUN1, active compounds read low 1.01 | locus YDL134C, strain PPH21, active compounds read low 1.01 | locus YDL185W, strain tfp1, active compounds read low 1.03 | locus YDL192W, strain arf1, active compounds read low 1.02 | locus YDR001C, strain nth1, active compounds read low 1.02 | locus YDR069C, strain doa4, active compounds read low 1.04 | locus YDR101C, strain arx1, active compounds read low 1 | locus YDR137W, strain rgp1, active compounds read low 1.06 | locus YDR150W, strain NUM1, active compounds read low 1.01 | locus YDR159W, strain sac3, active compounds read low 1.02 | locus YDR162C, strain NBP2, active compounds read low 1.03 | locus YDR195W, strain ref2 1.02 | locus YDR297W, strain sur2, active compounds read low 1.03 | locus YDR318W, strain mcm21, active compounds read low 1.03 | locus YDR334W, strain swr1, active compounds read low 1.03 | locus YDR335W, strain msn5, active compounds read low 1.04 | locus YDR363W, strain ESC2, active compounds read low 0.986 | locus YDR388W, active compounds read low 1.01 | locus YDR392W, strain spt3, active compounds read low 1.05 | locus YDR502C, strain sam2, active compounds read low 1.02 | locus YEL003W, strain gim4, active compounds read low 1.02 | locus YEL037C, strain rad23, active compounds read low 1.02 | locus YEL061C, strain CIN8 (second series), active compounds read low 1.03 | locus YEL061C, strain CIN8, active compounds read low 1 | locus YER002W, strain NOP16, active compounds read low 0.981 | locus YER015W, strain faa2, active compounds read low 1.03 | locus YER016W, strain bim1, active compounds read low 1.04 | locus YER110C, active compounds read low 1.03 | locus YER111C, strain swi4, active compounds read low 1.01 | locus YER155C, strain BEM2 (second series), active compounds read low 1.02 | locus YER155C, strain BEM2, active compounds read low 0.998 | locus YER167W, strain BCK2, active compounds read low 1.05 | locus YFR010W, strain ubp6, active compounds read low 1.01 | locus YGL078C, strain dbp3, active compounds read low 1.02 | locus YGL086W, strain mad1, active compounds read low 1.03 | locus YGL167C, strain pmr1, active compounds read low 1.04 | locus YGL173C, strain kem1, active compounds read low 1.03 | locus YGL227W, strain vid30, active compounds read low 1.02 | locus YGL240W, strain doc1, active compounds read low 1.01 | locus YGL248W, strain PDE1, active compounds read low 1.01 | locus YGL253W, strain hxk2, active compounds read low 1.04 | locus YGR078C, strain PAC10, active compounds read low 1.02 and 0.978 | locus YGR135W, strain pre9, active compounds read low 1.03 | locus YGR229C, strain SMI1, active compounds read low 1.01 | locus YGR252W, strain gcn5, active compounds read low 1.04 | locus YHR013C, strain ard1, active compounds read low 1.06 | locus YHR027C, strain rpn1, active compounds read low 1.04 | locus YHR030C, strain SLT2, active compounds read low 1 and 1.03 | locus YHR079C, strain IRE1 (second series), active compounds read low 1.01 | locus YHR079C, strain IRE1, active compounds read low 1.03 | locus YHR094C, strain hxt1, active compounds read low 1.01 | locus YHR129C, strain ARP1, active compounds read low 1 | locus YHR142W, strain chs7, active compounds read low 1.05 | locus YHR200W, strain rpn10, active compounds read low 1.03 | locus YIL066C, strain RNR3, active compounds read low 1.02 | locus YIL073C, strain SPO22, active compounds read low 1.11 | locus YIL125W, strain kgd1, active compounds read low 1 | locus YIR030C, strain dcg1, active compounds read low 1.01 | locus YJL092W, strain hpr5, active compounds read low 1.02 | locus YJL095W, strain BCK1 (second series), active compounds read low 1.02 | locus YJL095W, strain BCK1, active compounds read low 1.02 and 1.04 | locus YJL115W, strain asf1, active compounds read low 1.03 | locus YJL129C, strain trk1, active compounds read low 1.05 | locus YJL134W, strain LCB3, active compounds read low 1 | locus YJL154C, strain vps35, active compounds read low 1.01 | locus YJL164C, strain tpk1, active compounds read low 1.02 | locus YJL166W, strain qcr8, active compounds read low 1.01 | locus YJL168C, strain set2, active compounds read low 1.02 | locus YJL187C, strain SWE1 (second series), active compounds read low 1.01 | locus YJL187C, strain SWE1, active compounds read low 1.01 | locus YJR043C, strain POL32, active compounds read low 1.01 | locus YJR066W, strain TOR1, active compounds read low 0.98
